Holding throughout (type): functional
For test [1], the system named is Plasmodium falciparum. Put plainly: GSK_TCMDC: Inhibition of Plasmodium falciparum 3D7 in whole red blood cells, using parasite LDH activity as an index of growth. Test compounds present at 2uM.
For test [2], the system named is Plasmodium falciparum. Put plainly: GSK_TCMDC: Inhibition of Plasmodium falciparum Dd2 in whole red blood cells, using parasite LDH activity as an index of growth. Test compounds present at 2uM.
The subject of test [3] is HepG2. Put plainly: GSK_TCMDC: Percent inhibition of human HepG2 cell line. Test compounds present at 10uM.

With `Cl.O=S(=O)(Nc1ccc2nccc(N3CCNCC3)c2c1)c1ccc(-c2ccccc2)cc1`, the Inhibition in test [1] is 100%; in test [2], 0%; in test [3] it was 0%.
As to `CCN(CC)c1ccc(C=CC(=O)NCCN2CCC(N(C)C3CCCCC3C)CC2)cc1` (configuration not stated), the Inhibition is 88% in test [1], 18% in test [2] and 29% in test [3].
The corresponding values for `CN(C)CCOc1ccc2c(c1)OC(C)(C)C=C2c1cccc2ccccc12.Cl` are 95%, 48% and 66%.
The corresponding values for `Cc1cnc(Nc2cccnc2)nc1Nc1ccccc1C(=O)NC(C)C` are 85%, 26% and 9%.
For the compound `CNC(=N)c1ccc(NC(=O)c2ccc(C(=O)Nc3ccc(C(=N)NC)cc3)cc2)cc1.Cl`, the figures for the Inhibition in test [1], in test [2] and in test [3] were 96%, 91% and 6%, respectively.
The like results for `CN1CCC(Oc2ccc(CN3CC[C@H](NC(=O)c4ccc(Cl)c(Cl)c4)C3)cc2Cl)C1.O=C(O)C(F)(F)F` (some centres not stated) were, in that order, 100%, 78% and 68%.
As to `CCCNC(=O)c1cncc(-c2ccc(CNCCCc3ccccc3)cc2)c1.O=C(O)C(F)(F)F`, the Inhibition in test [1] is 100%; in test [2] it was 29%; in test [3] it was 0%.
The corresponding values for `CNCCNCc1cccc(-c2ccc(-c3nc4cc(C(F)(F)F)ccc4[nH]3)s2)c1.O=C(O)C(F)(F)F` are 98%, 85% and 31%.
The corresponding values for `COc1ccc(-c2ccc(NC(=O)c3ccc(C#N)cc3)c(F)c2)cc1CN(C)CCN(C)C.O=C(O)C(F)(F)F` are 88%, 0% and 24%.
For the compound `CC(C)Nc1cc(C(=O)N[C@@H](Cc2ccccc2)[C@H](O)CNC2CCCCC2)cc(N2CCCCS2(=O)=O)c1.O=CO`, the Inhibition in test [1] was determined as 98%; in test [2] it was 98%; in test [3], 9%.
As to `Cc1cc(N[C@@H](Cc2ccccc2)C(=O)NCCOc2ccccc2)nc(NCCc2cccs2)n1.O=C(O)C(F)(F)F`, the Inhibition in test [1] worked out at 95%; in test [2], 32%; in test [3], 8%.
Take `CCN(CC)CCNc1ccnc2ccc3ccccc3c12`: the Inhibition in test [1] is on record as 100%; in test [2], 67%; in test [3] it was 5%.
The like results for `CCN(CCCN1CCCCC1)c1cc(C)nc(Nc2ccc3c(c2)CCC3)n1.O=C(O)C(F)(F)F` were, in that order, 100%, 93% and 32%.
With `Cc1nn(-c2ccnc3cc(Cl)ccc23)c(C)c1C(=O)NCc1cc(Cl)cc(Cl)c1`, the Inhibition in test [1] was 97%; in test [2] it was 53%; in test [3] it was 0%.
The corresponding values for `O=C(Nc1cccc(CN2CCN(Cc3ccc(O)cc3)CC2)c1)c1ccc(Cl)c(Cl)c1.O=C(O)C(F)(F)F` are 100%, 95% and 30%.
The corresponding values for `CN(C)Cc1ccc(CN2CCN(CCOc3ccc(-c4ccc(Cl)cc4)cc3)CC2)o1` are 90%, 21% and 75%.
In the case of `CCn1c(-c2nc(-c3ccnc(N4CCN(C)CC4)c3)cnc2N)nc2cc(S(C)(=O)=O)ccc21`, the figures for the Inhibition in test [1], in test [2] and in test [3] were 100%, 76% and 44%, respectively.
The like results for `CCCCN1CCCN(Cc2cccc(NC(=O)c3ccc(-c4ccccc4)cc3)c2)CC1.O=C(O)C(F)(F)F` were, in that order, 92%, 8% and 19%.
The like results for `COc1cc(Nc2nccc(N3CCC(NC(=O)Nc4ccc5c(c4)OCO5)C3)n2)cc(OC)c1OC` (configuration not stated) were, in that order, 96%, 74% and 9%.
The corresponding values for `Cc1cccc2nc(-c3cccc(-c4ccc(NC(=O)NCc5ccccc5)cc4)c3)[nH]c12` are 100%, 47% and 35%.
As to `CCCCNCc1ccc(-c2nc(CN(CCCn3ccnc3)C(=O)C3COc4ccccc4O3)cs2)cc1.O=C(O)C(F)(F)F` (configuration not stated), the Inhibition in test [1] amounted to 93%; in test [2] it was 8%; in test [3], 6%.
The like results for `O=C(NCC1CCCCC1)c1cc(=O)c2ccccc2o1` were, in that order, 98%, 77% and 0%.
The corresponding values for `CC(CN(C)C)C(=O)Nc1cccc(-c2ccc(-c3nc4cc(F)ccc4[nH]3)s2)c1` (configuration not stated) are 100%, 99% and 3%.
In the case of `Cl.Oc1cccc(Nc2ccnc3cc(-c4cc5ccccc5o4)ccc23)c1`, the Inhibition is reported as 100% in test [1], 71% in test [2] and 9% in test [3].
The like results for `O=C(c1cccc(-c2noc(C(F)(F)F)n2)c1)N1CCN(C(=O)c2ccc3cc[nH]c3c2)CC1` were, in that order, 94%, 85% and 15%.
The like results for `Nc1ccc(-c2nc3cc(Cc4ccc5[nH]c(-c6ccc(N)cc6)nc5c4)ccc3[nH]2)cc1` were, in that order, 100%, 96% and 47%.
The corresponding values for `Cn1ccnc1-c1nc2ccccn2c1NCC(=O)Nc1ccccc1N1CCCCC1` are 85%, 57% and 16%.
For `Cc1ccc(Nc2nc(NN=Cc3ccc(-c4ccc([N+](=O)[O-])cc4)o3)nc(N3CCOCC3)n2)cc1Cl`, the Inhibition turned out to be 95% in test [1], 47% in test [2] and 12% in test [3].
Regarding `CS(=O)(=O)c1ccc(CNCc2ccc(-c3ccc(-c4nc5cc(C(F)(F)F)ccc5[nH]4)s3)cc2)cc1.O=C(O)C(F)(F)F`, the Inhibition in test [1] was found to be 100%; in test [2] it was 98%; in test [3], 49%.

By Inhibition is commonly meant the percentage by which the read-out fell short of the control. A high value points to a response far below the control.

For the origin of these results see ChEMBL document CHEMBL1157539, “Thousands of chemical starting points for antimalarial lead identification” (Nature, 2010).
